High-throughput results as filed in PubChem.
tim10-1 inh = tim10-1 yeast growth inhibition | S. cerevisiae tim10-1 ts strain growth, BacTiter-Glo, 24 h | 330,000 compounds, 2.2% hits | inhibition, % at 20 µM;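 active = inhibition of at least 40%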;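 note: mutant grown at 25 °C; 0% = DMSO wells with yeast and 100% = wells holding no yeast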
NALP1 yeast inh = blocks the NALP1 inflammasome reconstituted in yeast. inhibition, % at 10 µM. 280,000 compounds, 0.61% hits. S. cerevisiae NALP1/ASC/caspase-1 growth, X-gal OD620, 72 h; in the data active = inhibition mostly above about 24%, no sharp cut-off; inactive = mostly below about 32%
V-ATPase pH = regulators of yeast V-ATPase proton transport. S. cerevisiae, pHLuorin cytosolic pH fluorescence. response, % at 10 µM. 350,000 compounds, 0.37% hits. AID 504577; in the data active = response mostly above about 7.3%, no sharp cut-off; inactive = mostly below about 5.4%; note: actives read high
tim23-1 inh = tim23-1 yeast growth inhibition | S. cerevisiae tim23-1 growth, BacTiter-Glo luminescence, 24 h | inhibition, % at 20 µM | 330,000 compounds, 1.3% hits;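 active = growth inhibition of the mutant yeast at or above 50%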;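 note: temperature-sensitive mutant grown at 25 °C; plate controls were DMSO-treated mutant yeast for no effect and medium wells lacking yeast for full effect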
TIM10 inh = growth inhibitors of TIM10 yeast strain. 330,000 compounds, 1.4% hits. S. cerevisiae TIM10 strain growth, BacTiter-Glo luminescence, 24 h. inhibition, % at 10 µM;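 active = inhibition of 40% or more at the single tested concentration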;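 note: wild-type TIM10 isogenic control strain grown at permissive 25 °C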
NALP3 yeast inh = blocks the NALP3 inflammasome reconstituted in yeast; Yeast reconstituted NLRP3/ASC/caspase-1, beta-gal luminescence, 24 h; inhibition, % at 10 µM; 330,000 compounds, 0.39% hits;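 active = inhibition of 50% or more; inactive = inhibition below 50%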;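 note: plate controls were induced DMSO wells for no effect and uninduced yeast grown without galactose for full effect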
tim23-1 conf = confirmation of tim23-1 mutant yeast growth inhibitors | shares compounds with tim23-1 inh | S. cerevisiae tim23-1 growth, BacTiter-Glo luminescence, 24 h | inhibition, % at 20 µM | 4,400 compounds, 83% hits | AID 463218;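 active = inhibition above about 39% in either of two replicate wells at 20 µM, limit read from the data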;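 note: temperature-sensitive tim23-1 mutant grown at 25 °C; 0% = DMSO wells with yeast and 100% = medium wells without yeast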
The depositor's hits bear a star; · = not tested or not shown. This is a sample that favours compounds with a hit; in the whole collection about 4.2% have one here.

SMILES | tim10-1 inh | NALP1 yeast inh | V-ATPase pH | tim23-1 inh | TIM10 inh | NALP3 yeast inh | tim23-1 conf
CCCc1nc2sc3ccccc3c(=O)c2c(=O)n1Cc1ccc(OC)cc1 | 33 | 6 | 5 | 52* | 18 | 17 | 45*
Cc1c2ccccc2nc2ccccc12 | 26 | · | 1 | 70* | 22 | 23 | 63*
CC(C)(C)CC(=O)NC(=S)Nc1ccccc1C(F)(F)F | 34 | 9 | -4 | 51* | 36 | 21 | 39
CCN1CCN(C(=S)c2ccc(OCC(=O)NCc3ccccc3)cc2)CC1 | -9 | -5 | -2 | 10 | -4 | 13 | ·
COC(=S)Nc1cccc(C(F)(F)F)c1 | 6 | 21 | 1 | 0 | 9 | -1 | ·
Nc1c(C(=O)c2ccccc2)oc2ccccc12 | 16 | -4 | 2 | 29 | 23 | -22 | ·
CCN(CC)S(=O)(=O)c1ccc(C(=O)OCn2nnc3ccccc3c2=O)cc1 | 14 | 11 | 7 | 70* | -21 | 11 | 56*
CNC(=S)N1CCc2ccccc2C1 | 8 | 28 | 4 | 13 | 6 | 6 | ·
Cc1ccc(-c2nnn(CC(=O)N(CC(=O)NCC3CCCO3)c3ccc(F)c(Cl)c3)n2)o1 (configuration not stated) | 19 | -6 | 1 | 11 | 6 | 5 | ·
CC(C)c1nnc(NC(=O)CCC(=O)N2CCC(Cc3ccccc3)CC2)s1 | 29 | 10 | 2 | 20 | 10 | 3 | ·
COc1ccc(C(=O)N/N=C\c2coc3ccccc3c2=O)cc1 | 13 | -12 | 2 | 51* | 14 | 14 | 43*
Cc1nc2ccccc2c(=O)n1/N=C/c1cc(Br)ccc1O | 35 | 21 | 1 | 69* | -1 | 18 | 76*
Cc1ccc(-c2nn(-c3ccccc3)cc2/C=N/O)cc1 | 30 | -24 | -3 | 59* | 15 | 28 | 38*
Cc1ccc(S(=O)(=O)N2C[C@@H]3[C@H]4CC[C@H](C4)[C@@H]3[C@@H](C)[C@H]2C#N)cc1 | 18 | · | -2 | 91* | 0 | · | 40*
O=C1NCC(c2ccccc2)C1C(=O)N/N=C\c1ccc(-c2ccc(Cl)c(Cl)c2)o1 (configuration not stated) | 5 | -8 | -4 | 3 | 16 | 14 | ·
CCN(CC)S(=O)(=O)c1ccc(-c2nnc(SCC(=O)Nc3cc(OC)cc(OC)c3)o2)cc1 | 8 | -5 | 0 | -6 | 11 | 12 | ·
O=C(COC(=O)CCc1nc2ccccc2c(=O)[nH]1)Nc1ccc2c(c1)OCO2 | -8 | 12 | 1 | 0 | -7 | 4 | ·
Cc1cc2oc(=O)cc(-c3ccccc3)c2c(C)c1-c1ccc(O)cc1 | 21 | · | 0 | 61* | 2 | · | 48*
CN(c1ccccc1)S(=O)(=O)c1ccc(NC(=S)NC(=O)c2ccccc2)cc1 | 19 | 28 | -1 | 13 | 6 | 1 | ·
O=C(NCC1COc2ccccc2O1)c1ccc(NC(=O)c2ccco2)cc1 (configuration not stated) | 36 | 20 | 2 | 58* | 33 | 6 | 53*
COc1cccc(NC(=O)c2cc3cccc(OC)c3o/c2=N\O)c1 | 16 | 4 | · | 58* | 11 | 1 | 47*
COc1ccc(S(=O)(=O)NCCSc2ccc(C)cc2)cc1OC | 32 | 15 | 2 | 7 | -5 | 6 | ·
C=C1C(C(=O)Nc2ccc(F)cc2)C1C(=O)Nc1ccc(F)cc1 (configuration not stated) | 5 | -5 | -1 | -9 | 4 | -7 | ·
O=C(CCc1ccccc1)Oc1ccccc1[N+](=O)[O-] | 30 | · | 11 | 57* | 36 | 7 | 67*
COc1ccccc1NC(=O)Cn1c2ccc(F)cc2c2nc3n(c(=O)c21)CCS3 | -3 | 9 | 0 | 21 | 13 | 14 | ·
SMILES | tim10-1 inh | NALP1 yeast inh | V-ATPase pH | tim23-1 inh | TIM10 inh | NALP3 yeast inh | tim23-1 conf
Cc1cccc(C2=NN(c3ccc(Br)cc3)[C@@H](C(=O)N3CCOC3=O)[C@@H]2c2ccc(F)cc2)c1 | 19 | 33 | -1 | 17 | 9 | 10 | ·
OC[C@@H]1[C@@H](c2ccccc2)C(c2cccc(Cl)c2)=NN1c1ccccc1 | 26 | · | 1 | 52* | 5 | · | 47*
CC(Nc1nc(-c2cccnc2)nc2ccccc12)c1ccc(F)cc1 (configuration not stated) | -7 | 23 | 5 | 59* | 26 | 10 | 60*
Cc1ccc2cc(C=O)c(Cl)nc2c1 | 13 | -12 | 0 | 50* | 31 | 23 | 48*
CN(C)CCCN(C(=O)c1nc2ccccc2s1)c1nc2ccc(F)cc2s1 | -3 | · | -1 | 18 | 12 | 10 | ·
CCc1ccc([C@@H]2C[C@H]3[C@@H](CN2S(=O)(=O)c2ccc(C)cc2)C(=O)C[C@@H](c2ccccc2F)N3S(=O)(=O)c2ccc(C)cc2)cc1 | · | · | -1 | · | · | · | ·
CC(=O)N1CCN(c2ccc(NC(=O)c3ccc([N+](=O)[O-])o3)cc2Cl)CC1 | 13 | 0 | -2 | 51* | 35 | 19 | 76*
CC(C)NC(=O)CN1CCC(c2ccccc2)C(O)C1 (configuration not stated) | 20 | -4 | -4 | 7 | 15 | -1 | ·
CC(=O)N/C(=C\c1ccccc1)C(=O)OCC(=O)NC1CCCC1 | -20 | 25 | 4 | -2 | 0 | 23 | ·
COc1ccc(S(=O)(=O)N2CCC(C(=O)NCc3ccncc3)CC2)cc1Cl | 8 | 12 | 3 | 10 | -5 | 17 | ·
CCN(CC)c1nc(-c2ccccc2)nc2ccccc12 | 27 | 16 | 5 | 51* | 32 | 18 | 43*
c1ccc(CNc2nc(-c3ccccc3)nc3ccccc23)cc1 | 33 | 10 | 1 | 56* | 21 | 28 | 24
CCCCn1c(N)c(N(CCOC)C(=O)C2CCN(c3ncnc4sc(C)c(C)c34)CC2)c(=O)[nH]c1=O | 14 | · | -2 | 53* | 6 | 4 | 47*
Cc1cccc(OCC(=O)N(Cc2ccco2)c2c(N)n(Cc3ccccc3)c(=O)[nH]c2=O)c1 | -2 | · | 1 | 51* | 8 | 5 | 23
N=C1C(c2ccccc2)=C(O)CN1NC(=O)c1ccc(Cl)cc1 | 5 | 24 | -1 | -10 | 11 | -4 | ·
COC(=O)Nc1ccc2c(c1)Nc1ccccc1CC2 | 32 | 2 | -2 | 66* | 6 | 12 | 42*
COc1ccc2[nH]c(=O)c(CN(CC3CCCO3)S(=O)(=O)c3ccccc3F)cc2c1 (configuration not stated) | 13 | -7 | 1 | 19 | 7 | 11 | ·
Clc1cccc(-c2ccc3ncnc(NCc4cccs4)c3c2)c1 | 19 | · | -1 | 51* | 24 | 10 | 40*
CN(C)c1ccc(/C=N/n2c(C3CCCCC3)n[nH]c2=S)cc1 | 14 | -6 | -4 | 50* | 9 | 28 | 33
CC(C)Nc1nc(N)c(C(=O)C23CC4CC(CC(C4)C2)C3)s1 | 24 | · | 0 | 53* | 16 | 5 | 56*
CCc1ccc2[nH]c(C(=O)Nc3ccc(F)cc3Br)cc2c1 | 18 | 12 | -4 | 12 | -1 | 0 | ·
